Compound activity: PubChem, National Center for Advancing Translational Sciences (NCATS)
Sampled rows, rich in hits. Any-hit rate of the full collection: about 12%.
L3MBTL1 inh: qHTS Assay for the Inhibitors of L3MBTL1. Potency, µM (doses to about 57.1 µM), inactives show at the top dose activity, negative = inhibition, most hits filed as inhibitors. Lethal(3)malignant brain tumor-like protein 1 (Homo sapiens), Q9Y468. 230,000 compounds, 0.66% hits. AlphaScreen L3MBTL1–H3K9me1 peptide binding; further: on the % scale 0 is the no-effect control and ±100 the full control effect; nearly all actives have a fitted effect of over 60% in size
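Displacement of a biotinylated histone H3(1-15) peptide monomethylated at Lys9 (75 nM) from L3MBTL1 (50 nM) was measured by AlphaScreen after a 30 min room-temperature compound incubation; cefsulodin titration served as intraplate control.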
BAZ2B block: qHTS Assay for Inhibitors of BAZ2B | Bromodomain adjacent to zinc finger domain protein 2B (Homo sapiens), Q9UIF8 | AlphaScreen BAZ2B-H3K14Ac peptide displacement | 360,000 compounds, 4.4% hits | Potency, µM (doses to about 114 µM), for inactives: at the top dose activity change, negative = inhibition, hits mostly inhibitors; further: on the % scale 0 is the no-effect control and ±100 the full control effect; nearly all actives have a fitted effect of over 60% in size
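Inhibition is scored as reduced AlphaScreen emission. The BAZ2B/b-H3(5-23)K14Ac complex (50 nM each) in PBS pH 7.4, 0.01% Tween-20 meets compound (up to 110 uM) for 30 min at RT before bead addition.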
JMJD2A Tudor inh: qHTS Assay for Inhibitors of JMJD2A-Tudor Domain; Lysine-specific demethylase 4A (Homo sapiens), O75164; AlphaScreen JMJD2A-Tudor / H3K4me3 peptide binding; Potency, µM (titrated, usually from 114 µM), without a hit: top-dose activity change, negative = inhibition, actives largely listed as inhibitors; 390,000 compounds, 4.4% hits; further: on the % scale 0 is the no-effect control and ±100 the full control effect; nearly all actives have a fitted effect of over 50% in size
Sfp inh: qHTS Assay for Inhibitors of Bacillus subtilis Sfp phosphopantetheinyl transferase (PPTase); Potency, µM, without a hit: largest response in the series, negative = inhibition, most hits filed as inhibitors; Biochemical Sfp PPTase activity, qHTS; 310,000 compounds, 3.5% hits; 4'-phosphopantetheinyl transferase ffp (Bacillus subtilis), Q9F4F7;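 further: the enzyme is Sfp with the accession as filed and its product quenches rhodamine fluorescence; 0% = enzyme reaction without inhibitor and -100% = no enzyme wells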
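Sfp 15 nM + cpd, 15 min RT; start w/ rhodamine-CoA 5 uM, BHQ-2-YbbR 12.5 uM (final); 50 mM Hepes pH 7.6, 10 mM MgCl2, 0.01% NP-40, 0.01% BSA; read 525/598 nm at 0 and 30 min.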
G9a block: qHTS Assay for Inhibitors of Histone Lysine Methyltransferase G9a | Histone-lysine N-methyltransferase EHMT2 (Homo sapiens), Q96KQ7 | G9a H3K9 monomethylation, AlphaScreen, 2 h | Potency, µM (top dose mostly 102 µM), without a hit: top-dose activity, negative = inhibition, usual class: inhibitors | 350,000 compounds, 8.8% hits; further: on the % scale 0 is the no-effect control and ±100 the full control effect; nearly all actives have a fitted effect of over 75% in size
Target sequence (Q96KQ7 913-1193 limits assumed): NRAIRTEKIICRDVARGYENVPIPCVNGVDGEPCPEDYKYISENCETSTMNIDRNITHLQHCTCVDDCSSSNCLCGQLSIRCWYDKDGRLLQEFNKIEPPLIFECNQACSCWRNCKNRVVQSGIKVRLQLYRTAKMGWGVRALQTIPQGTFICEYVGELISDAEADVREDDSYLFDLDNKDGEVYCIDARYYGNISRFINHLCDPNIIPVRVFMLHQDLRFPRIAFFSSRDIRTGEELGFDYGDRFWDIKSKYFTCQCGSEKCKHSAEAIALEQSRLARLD
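Using a bead-based AlphaScreen, monomethylated H3K9 product from 2 h room-temperature reactions (G9a 20 nM, peptide 500 nM, SAM 20 uM) was detected with 0.5 ug/mL rabbit anti-H3K9me1 antibody.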
HP1b binding inh: HTS for Inhibitors of HP1-beta Chromodomain Interactions with Methylated Histone Tails | Chromobox protein homolog 1 (Homo sapiens), P83916 | AlphaScreen HP1-beta / biotin-H3K9me3 peptide binding | Potency, µM (doses to about 114 µM), inactives show top-dose activity change, negative = inhibition, actives largely listed as inhibitors | 390,000 compounds, 0.56% hits; further: nearly all actives have a fitted effect of over 70% in size
Target sequence (P83916 whole entry, looked up): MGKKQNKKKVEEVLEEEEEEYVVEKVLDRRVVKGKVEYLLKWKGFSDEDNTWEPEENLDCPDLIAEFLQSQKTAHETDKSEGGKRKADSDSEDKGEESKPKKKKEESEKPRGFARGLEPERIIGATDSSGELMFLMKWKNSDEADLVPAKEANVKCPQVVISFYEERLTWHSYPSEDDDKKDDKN
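Compound inhibition of the preformed complex between 50 nM HP1-beta and 50 nM biotinylated H3K9me3 peptide was read by AlphaScreen. Buffer was PBS pH 7.4 with 0.01% Tween-20. Incubations ran 30 min at room temperature, with 10 ug/mL donor/acceptor beads.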
The depositor's hits bear a star; i = inactive; ? = inconclusive; nt = no result shown; [ ] = dose if it differs, or a comment. The call rests on the fitted dose curve; in most records, active means well fitted curve in the direction sought with a large enough effect; inconclusive means small, poorly fitted or top-dose-only effect, or another doubt; inactive means no such curve, though single readings can be large; an effect the other way counts as inactive or inconclusive. Potency means the concentration at half of the fitted maximal effect.

SMILES	L3MBTL1 inh	BAZ2B block	JMJD2A Tudor inh	Sfp inh	G9a block	HP1b binding inh
CC(=O)N1c2ccc(S(=O)(=O)NCCC(=O)Nc3ccc(OC(F)(F)F)cc3)cc2CC1C (stereo unspecified)	nt	-3%	?	20%	8%[59 µM]	22%
COc1ccc(-c2cc(-c3ccc4c(c3)NC(=O)CO4)nc3c2COc2ccc(C)cc2-3)cc1	nt	-15%	-9%	nt	1%[59 µM]	31%
O=C(CSC1=NS(=O)(=O)c2cc(Cl)ccc2N1)c1ccc(Cl)cc1	-5%	-9%	-11%	nt	56µM*	44%
O=C(N/N=C/c1ccc(N2CCOCC2)s1)c1ccccc1Br	-9%	-26%	-9%	35µM*	?	23%
N#Cc1ccccc1NC(=O)COC(=O)c1cccs1	3%	nt	3%	nt	nt	31%
COC(=O)[C@@]1(Cc2ccccc2)[C@H]2c3cc(C(=O)N4CCCC4)n(Cc4ccccc4)c3C[C@H]2CN1C(=O)c1ccccc1	nt	nt	nt	5%	nt	nt
O=C1c2ccccc2NC(c2cccs2)N1O (stereo unspecified)	-4%	-3%	?	nt	32µM*	46%
COc1ccc(-n2cnc(=S)[nH]c2=S)cc1	nt	nt	-34%	nt	nt	?
COc1ccc2nc(N3CCC(C)CC3)c(C#N)cc2c1	148%	i	489%	40µM*	421%[59 µM]	i
CC(=O)N1CCN(S(=O)(=O)c2cccc(C(=O)Nc3cc(C(F)(F)F)ccc3N3CCOCC3)c2)CC1	nt	-6%	-6%	9%	-8%	29%
COc1ccc(C(=O)/C=C(/C)N(C)C)cc1	0%	-1%	40µM*	14%	45µM*	9%
O=C(Nc1ccc(C(=O)N2CCCc3ccccc32)cc1)c1cccs1	-5%	-3%	100µM*	-9%	29%	9%
O=C1CCCC(O)=C1N=Nc1ccc2c(c1)OCO2	-15%	?	?	7%	19%[59 µM]	-30%
N#Cc1ccccc1OCC(=O)N(Cc1nnc(-c2ccccc2Cl)o1)C1CC1	0%	-25%	-3%	nt	?	21%
COc1ccc(CCNC(=O)CSCC(=O)Nc2ccccc2)cc1OC	nt	-4%	-15%	6%	nt	15%
CC(C)Oc1ccccc1-c1nc(SCC(=O)c2ccc(F)cc2)n[nH]1	nt	-2%	-7%	nt	2%[59 µM]	51%
CC(=O)Nc1ccc2c(c1)C(C)(C)C(C)N2C (stereo unspecified)	nt	?	-17%	-1%	18µM*	21%
CC(C)N1C(=O)/C(=C/c2nc3ccccc3c(=O)n2-c2ccccc2)c2ccccc21	?	35µM*	20µM*	-9%	10µM*	25µM*
CC1CN(CC(O)COC(c2ccccc2)c2ccccc2)CC(C)O1 (stereo unspecified)	0%	56µM*	0.89µM*	?	35µM*	?
CN1C(=O)NC(c2cccc([N+](=O)[O-])c2)C2=C1CCCC2=O (stereo unspecified)	nt	-4%	-9%	11%	21%	29%
COc1cc2c(cc1OC)C(Cc1ccc(O)cc1)N(C)CC2 (stereo unspecified)	0%	-3%	-18%	19%	50µM*	5%
